BLM inh: inhibitors of human Bloom syndrome helicase BLM; P54132; recombinant BLM DNA unwinding, fluorescence dequenching; 0.2% of 350,000 active; Potency, µM (titrated, usually from 56.1 µM), hits mostly inhibitors; AID 2528; also: nearly all actives have a fitted effect of over 35% in size
RECQ1 inh-1: RECQ1 (human) helicase inhibition; P46063; RECQ1 DNA unwinding, red fluorescence kinetic read; Potency, µM (highest dose often 57.3 µM), usual class: inhibitors; 0.54% of 240,000 active; AID 2549; also: nearly all actives have a fitted effect of over 30% in size
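50 nM RECQ1T1 preincubated 15 min with compound in Tris pH 8.0 buffer with MgCl2, DTT, Tween-20 and 2.5 ug/ml poly(dI-dC); started with 200 nM TAMRA/BHQ-2 forked duplex and 2 mM ATP. Unwinding read as fluorescence (525/598 nm), two reads 2 h apart.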
FEN1 inh: inhibitors of human flap endonuclease 1 | 0.35% of 390,000 active | Recombinant FEN1 flap cleavage, fluorescence, 15 min | Potency, µM (highest dose often 114 µM), most hits filed as inhibitors | P39748; also: nearly all actives have a fitted effect of over 65% in size
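In this screen, 50 nM flap DNA substrate was added to 10 nM FEN1 pretreated with compound for 15 min at room temperature; cleavage was followed with reads at 0 and 15 min, and Hill fitting gave concentration–response parameters.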
WRN helicase inh: WRN helicase (human) inhibition; WRN helicase unwinding, fluorescent forked duplex, kinetic; Q14191; Potency, µM (top dose mostly 114 µM), hits mostly inhibitors; 0.46% of 360,000 active; also: nearly all actives have a fitted effect of over 55% in size
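Primary qHTS, 1536-well format. 20 nM WRN + compound, 15 min RT; start with 100 nM forked fluorophore/quencher duplex, 2 mM ATP (final); kinetic read ex 525/em 598 nm.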
L3MBTL1 block: inhibitors of human L3MBTL1; Q9Y468; AlphaScreen L3MBTL1–H3K9me1 peptide binding; Potency, µM (titrated, usually from 57.1 µM), usual class: inhibitors; 0.66% of 230,000 active; AID 485360; also: nearly all actives have a fitted effect of over 60% in size
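L3MBTL1 50 nM + b-AHA-H3(1-15)K9me1 75 nM, 30 min RT; compound added, 30 min RT; streptavidin donor/Ni-chelate acceptor beads 10 ug/mL each final, 30 min RT dark; AlphaScreen read.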
RECQ1 conf: confirmation of human RECQ1 helicase inhibitors | shares compounds with RECQ1 inh-1 | RECQ1 helicase DNA unwinding, fluorescence | Potency, µM (series often up to 229 µM), usual class: inhibitors | 28% of 610 active; also: nearly all actives have a fitted effect of over 45% in size
RECQ1 ADP FP: counter-screen for RECQ1 inhibitors: ADP displacement | shares compounds with RECQ1 inh-1 | ADP fluorescence polarization displacement counterscreen | Potency, µM (top dose mostly 228 µM), most hits filed as inhibitors | 27% of 530 active | AID 2711; also: nearly all actives have a fitted effect of over 45% in size
RECQ1 inh-2: RECQ1 helicase inhibition confirmed, round 2; shares compounds with RECQ1 inh-1; Potency, µM (doses to about 119 µM), usual class: inhibitors; recombinant RECQ1 DNA unwinding, red fluorescence; 15% of 1,100 active; also: nearly all actives have a fitted effect of over 50% in size
Hits are given with their value; - = inactive; ? = inconclusive; . = no result given; [ ] = dose if it differs, or a comment. An excerpt weighted towards active compounds, which were near 0.99% of everything screened. Calls follow the shape of the dose curve; as a rule, active = well fitted curve in the direction sought with a large enough effect; inconclusive = small, poorly fitted or top-dose-only effect, or another doubt; inactive = no such curve, though single readings can be large; an effect the other way counts as inactive or inconclusive.

SMILES | BLM inh | RECQ1 inh-1 | FEN1 inh | WRN helicase inh | L3MBTL1 block | RECQ1 inh-2 | others
Cc1ccccc1N=C/C=C1\N(C)c2ccccc2C1(C)C | - | ? | - | - | . | -
Cc1sc(NC(=O)c2ccco2)c(C(c2cccnc2)N2CCN(c3ccc(F)cc3)CC2)c1C (centres undefined) | - | 39.8µM | - | - | - | ?
CCN(CC)CCOc1c(Br)ccc2c1sc1nc3n(c(=O)c12)CCC3 | - | ? | 50.1µM | - | - | -
C/C(=N\NC(=O)CSCc1ccc([N+](=O)[O-])cc1)c1cccc(Br)c1 | - | 1µM | - | - | - | . | RECQ1 conf=-
Cc1ccc(NCc2ccc(O)c3ncccc23)cc1 | - | - | - | - | - | .
O=C(/C=C/c1ccco1)OCc1nnc(-c2ccc(Cl)cc2)o1 | ? | ? | - | - | . | ?
CC1=Nc2ccccc2N=C(NC(=O)CSc2nnnn2-c2ccccc2)C1c1ccccc1 (centres undefined) | - | - | - | - | . | . | RECQ1 conf=-;RECQ1 ADP FP=-
CCCCn1cnc2c(=O)[nH]c(N)nc21 | . | . | - | . | . | . | RECQ1 conf=-
COC(=O)Cn1c(=NC(=O)c2ccc(S(=O)(=O)N3CCc4ccccc4C3)cc2)sc2cc(OC)ccc21 | - | - | - | - | - | . | RECQ1 conf=-;RECQ1 ADP FP=-
Cc1ccccc1NC(=O)CSc1nc(N)c2c3c(sc2n1)CSC(C)(C)C3 | - | 22µM | - | - | - | -
CC1CCN(C(=O)CN(Cc2ccccc2)S(C)(=O)=O)CC1 | - | . | - | - | - | .
Cc1ccc(CSC2=Nc3sccc3C3=NC(=O)CN23)cc1 | - | 31.6µM | - | - | - | -
O=C(CC1C(=O)NCCN1Cc1ccc(-c2ccccc2)cc1)NCCOc1cccnc1 (centres undefined) | - | ? | - | - | - | -
Cc1ccc2c(c1)C(c1ccc([N+](=O)[O-])cc1)=NNC(c1ccc(Br)cc1)=N2 | - | - | - | - | - | .
Cc1ccc(C(=O)Nc2ccccc2C(=O)NC(Cc2c[nH]c3ccccc23)C(=O)O)cc1 (centres undefined) | - | - | - | - | - | . | RECQ1 conf=-;RECQ1 ADP FP=-
CC(=O)NC1=NC(=O)/C(=C/c2cc(C)n(-c3cccc(C(=O)O)c3)c2C)S1 | - | ? | 50.1µM | 44.7µM | . | 20µM
CC(C)Cn1c2c(c(=O)[nH]c1=O)C(NS(=O)(=O)c1ccc(Cl)cc1)(C(F)(F)F)C(=O)N2 (centres undefined) | - | - | - | - | - | .
O=C(N=C1SCC(=O)N1c1ccccc1Cl)c1ccco1 | - | 17.8µM | - | - | - | ? | RECQ1 conf=-;RECQ1 ADP FP=-
Cc1cc(C)n(CCc2nc(-c3ccco3)cs2)n1 | ? | 35.5µM | - | ? | . | ?
Cc1ccc(-c2csc(NC(=O)CSc3nc4ccccc4o3)n2)cc1 | - | - | - | - | - | .
O=C(Cc1cccs1)Nc1ccc(S(=O)(=O)N2CCCCC2)cc1 | - | 25.1µM | - | ? | 22.4µM | ?
COc1ccc2[nH]c3c(C)c4ccncc4c(C)c3c2c1 | - | 22.4µM | 2.82µM | ? | - | 7.94µM
Cc1ccn2c(=O)nc(SCC(=O)Nc3cccc4ccccc34)nc2c1 | . | . | - | -[11.6 µM] | ? | .
COC(=O)c1ccccc1NC(=O)c1cc2c(-c3ccc(OC)c(OC)c3)nn(C)c2s1 | - | . | - | . | . | .
C=C(C)C1CC=C(CN2CCC(C(=O)OCC)CC2)CC1 (centres undefined) | - | - | - | - | - | .
SMILES | BLM inh | RECQ1 inh-1 | FEN1 inh | WRN helicase inh | L3MBTL1 block | RECQ1 inh-2 | others
O=C(CCN1CCCCC1)c1ccc2c(c1)OCCO2 | - | - | - | - | - | .
O=C(Nc1ccc(-c2nc3ccc(NC(=O)c4cccs4)cc3[nH]2)cc1)c1cccs1 | - | ? | ? | - | . | ?
COCCCN(C(=O)c1cc2c(s1)CCC2)c1c(N)n(Cc2ccccc2)c(=O)[nH]c1=O | ? | 14.1µM | - | ? | ? | ? | RECQ1 conf=39.8µM;RECQ1 ADP FP=?
CC(C)(C)c1ccc2c(c1)C(=O)c1ccccc1C2=O | - | - | - | - | ? | .
CCOC(=O)Cc1csc(N/N=C\c2ccc(N(C)C)cc2)n1 | - | . | - | - | . | .
Cc1cccc(CNc2cc(-c3ccoc3)ncn2)c1 | - | ? | . | . | . | -
COC(=O)c1ccc(C2Nc3cccc4cccc(c34)N2)cc1 | - | - | - | - | ? | .
Cc1nnc2ccc(-c3cccc(NC(=O)Cc4cccs4)c3)nn12 | - | ? | - | -[11.6 µM] | . | -
CCCOc1ccc(-c2csc3ncn(Cc4ccc(C(=O)O)cc4)c(=O)c23)cc1 | - | - | - | - | - | .
COc1ccc(CC(=O)Nc2cccc(-c3ccc4nnc(C)n4n3)c2)cc1 | - | - | - | - | . | .
CCCC[n+]1c(C)sc2cc(OC)ccc21 | - | - | - | - | - | .
COC(=O)c1cc(O)cc(OC)c1C(=O)c1c(O)cc(C)cc1O | - | ? | - | -[11.6 µM] | . | ?
C/C(=N\Nc1nnc(C)c(=O)[nH]1)C(=O)O | - | - | - | - | - | .
C=CCC1(CC=C)CCCN1Cc1nc(COc2ccccc2)no1 | - | 40µM | - | - | - | -
O=C(CN1CCN(c2ccc(O)cc2)CC1)NC(=O)NCc1ccco1 | - | 22.4µM | - | - | - | -
COc1ccccc1Nc1nc(-c2c(C)nc3ncccn23)cs1 | - | ? | ? | - | - | ?
Cc1ccc(C2NC(=S)N3C(c4ccc(C)cc4)NC(=S)N23)cc1 (centres undefined) | . | . | . | - | . | .
CCCc1cc(C(=O)Cc2ccc(F)cc2)c(O)cc1O | - | - | - | - | - | .
CCCCCc1c2c(cc(O)c1C(=O)O)OC(=O)c1cc(C(=O)CCCC)c(OC)cc1O2 | - | 12.6µM | ? | ? | - | ?
Cc1ccc(C(=O)Nc2nc(-c3cccnc3)cs2)o1 | - | ? | - | - | - | - | RECQ1 conf=-;RECQ1 ADP FP=-
O=C(Cc1cccs1)Nc1ccc(S(=O)(=O)Nc2ncccn2)cc1 | - | ? | ? | ? | ? | ?
Cc1cnc(CNc2ncnc3ccc(-c4ccc5c(c4)OCO5)cc23)cn1 | - | 20µM | . | . | . | ?
COC(CNC(=O)c1ccc2nc(-c3ccccc3)c(-c3ccccc3)nc2c1)OC | - | - | - | - | . | .
O=C(O)C[C@@H]1C(=O)O[C@@H]2C(COC(=O)c3cc(O)c(O)c(O)c3)O[C@@H](OC(=O)c3cc(O)c(O)c(O)c3)[C@@H](OC(=O)c3cc(O)c(O)c4c3[C@H]1[C@H](O)C(=O)O4)[C@H]2OC(=O)c1cc(O)c(O)c(O)c1 (some centres undefined) | 0.1µM | 0.112µM | . | . | . | . | RECQ1 conf=0.447µM;RECQ1 ADP FP=31.6µM
NC(=O)c1ccc(-n2nnnc2SCC(=O)Nc2ccccc2)cc1 | - | . | - | - | - | .

High-throughput results: PubChem BioAssay, National Center for Advancing Translational Sciences (NCATS)
